The record followed here is PubChem BioAssay (Tox21).

The nature of assay [1]: qHTS assay to identify aromatase inhibitors - cell viability counter screen (AID 743084).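 Also: cells stimulated with testosterone during compound exposure; nearly all actives have a fitted effect of over 55% in size.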 Also: potency is read from the fitted curve at half-maximal effect. On the technique in general: qHTS replaces the single test concentration by a dilution series.
Assay [2] deals with Aryl hydrocarbon receptor (Homo sapiens) (UniProt P35869). The assay can be described thus: qHTS assay to identify small molecule that activate the aryl hydrocarbon receptor (AhR) signaling pathway (AID 743085). Also: nearly all actives have a fitted effect of over 15% in size. Also: potency is read from the fitted curve at half-maximal effect.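 As to activation: HG2L7.5c1 human HepG2 liver cells with stably integrated DRE-driven firefly reporter; series mostly up to about 70 µM.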 In outline:
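Reporter assay in engineered HepG2 line HG2L7.5c1, whose plasmid carries twenty dioxin responsive elements upstream of firefly luciferase. Treatment lasted 24 h at 37C; ONE-Glo luminescence gauged induction.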

Assay [3] in a line: qHTS assay to identify small molecule that activate the aryl hydrocarbon receptor (AhR) signaling pathway - cell viability counter screen (AID 743086).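 Also: HepG2 liver cells carrying the AhR DRE luciferase reporter; series mostly up to about 70 µM; nearly all actives have a fitted effect of over 45% in size.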 The method in brief:
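HepG2-AhR-luc (HG2L7.5c1) cells, 4000/well, were preincubated 5 h at 37C, exposed to compound in qHTS format for 24 hr at 37C, then given CellTiter-Fluor for 30 min; viability was read as fluorescence in the reporter wells.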

Assay [4] is described as follows: qHTS assay for small molecule activators of the heat shock response signaling pathway - cell viability counter screen (AID 743209). Also: nearly all actives have a fitted effect of over 50% in size. In outline: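 Counter screen for cytotoxicity in HeLa HSE-bla reporter cells. Treatment was 5 h at 37 C; viability was detected by luminescent ATP assay (CellTiter-Glo) in the same wells as the beta-lactamase read.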
Assay [5] is described as follows: qHTS assay for small molecule activators of the heat shock response signaling pathway (AID 743210; active = well fitted activation curve with a large enough effect in the signal ratio in the repeat runs, with a control signal flat, not every such curve was filed as active; the % refers to the signal ratio; also: potency is read from the fitted curve at half-maximal effect;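 as to activation: HeLa cells with beta-lactamase reporter driven by heat shock elements; series mostly up to about 63 µM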). In outline:
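Reporter gene assay: HeLa cells stably bearing an HSE-bla construct, compound treatment 5 h at 37 C, LiveBLAzer substrate 2.5 h at RT, fluorescence intensity.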

For assay [6], the target named is Peroxisome proliferator-activated receptor delta (Homo sapiens) (UniProt Q03181). The assay can be described thus: qHTS assay to identify small molecule agonists of the peroxisome proliferator-activated receptor delta (PPARd) signaling pathway (AID 743212; calls by dose curve; also: potency is read from the fitted curve at half-maximal effect). The method in brief: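 A PPARd-bla HEK293H line with beta-lactamase under an Upstream Activator Sequence is treated with compounds at 37 C. Substrate loading for 2 h at room temperature precedes the fluorescence measurement.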
Sequence of Peroxisome proliferator-activated receptor delta (Homo sapiens) (Q03181 whole entry, looked up): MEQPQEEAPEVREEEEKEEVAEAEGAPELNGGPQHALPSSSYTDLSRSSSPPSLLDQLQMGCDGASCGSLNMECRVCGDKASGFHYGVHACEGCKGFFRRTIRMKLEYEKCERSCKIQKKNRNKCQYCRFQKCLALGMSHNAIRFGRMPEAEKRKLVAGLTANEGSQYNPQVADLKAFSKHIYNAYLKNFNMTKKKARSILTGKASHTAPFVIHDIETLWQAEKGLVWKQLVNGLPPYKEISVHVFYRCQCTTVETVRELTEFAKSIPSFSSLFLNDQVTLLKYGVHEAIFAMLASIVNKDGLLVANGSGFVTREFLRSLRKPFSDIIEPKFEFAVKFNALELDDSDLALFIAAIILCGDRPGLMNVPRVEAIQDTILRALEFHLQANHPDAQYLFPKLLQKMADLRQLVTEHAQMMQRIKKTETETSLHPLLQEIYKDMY

Assay [7] has the same target. Nature of the assay: qHTS assay to identify small molecule antagonists of the peroxisome proliferator-activated receptor delta (PPARd) signaling pathway (AID 743215; active = well fitted inhibition curve with a large enough effect in the signal ratio in the repeat runs, not every such curve was filed as active; the % refers to the signal ratio;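 also: cells stimulated with agonist L165041 at 300 nM final during compound exposure; series mostly up to about 62 µM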). The method in brief: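 With L165041 present at 300 nM final, compounds were incubated 17 h at 37 C on PPARd UAS-bla HEK293H cells. A FRET-based beta-lactamase substrate was then applied for 2 h at room temperature and fluorescence intensity recorded.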

Assay [8] in a line: qHTS assay to identify small molecule agonists of the farnesoid-X-receptor (FXR) signaling pathway - cell viability counter screen (AID 743218). Also: nearly all actives have a fitted effect of over 45% in size. Also: potency is read from the fitted curve at half-maximal effect. The method in brief: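 After 16 h at 37 C with test compounds, FXR-bla HEK 293T cells were given LiveBLAzer B/G substrate for 2 h at RT and then CellTiter-Glo; luminescence was taken after 30 min.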
Assay [9] has as its target Bile acid receptor (Homo sapiens) (UniProt Q96RI1). Nature of the assay: qHTS assay to identify small molecule agonists of the farnesoid-X-receptor (FXR) signaling pathway (AID 743220; active = well fitted activation curve with a large enough effect in the signal ratio in the repeat runs, not every such curve was filed as active; the % refers to the signal ratio). In outline:
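Beta-lactamase reporter under UAS control in GeneBLAzer FXR HEK 293T cells (5000/well) measured with LiveBLAzer FRET substrate after 2 h at room temperature. Compound exposure lasted 16 h at 37C.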

Assay [10] in a line: qHTS assay to identify small molecule antagonists of the farnesoid-X-receptor (FXR) signaling pathway - cell viability counter screen (AID 743221; active = well fitted cell-killing curve with a large enough effect in the repeat runs, not every such curve was filed as active; also: nearly all actives have a fitted effect of over 50% in size). In outline: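 CellTiter-Glo, 30 min RT, luminescence; same wells as the LiveBLAzer FRET read. Cells: FXR-UAS-bla HEK 293T. Treatment: compound with chenodeoxycholic acid 50 uM final, 16 h at 37 C.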
For assay [11], the target named is Vitamin D3 receptor (Homo sapiens) (UniProt P11473). Nature of the assay: qHTS assay to identify small molecule antagonists of the vitamin D receptor (VDR) signaling pathway (AID 743223; active = well fitted inhibition curve with a large enough effect in the signal ratio in the repeat runs, not every such curve was filed as active; the % refers to the signal ratio). In outline: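 After VDR-bla cells are plated and left 4 h at 37C, DMSO-dissolved compounds and 3 nM (final) calcitriol agonist are added. Incubation continues 16 h at 37C; FRET beta-lactamase substrate then develops 2 h at room temperature.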
Sequence of Vitamin D3 receptor (Homo sapiens) (P11473 whole entry, looked up): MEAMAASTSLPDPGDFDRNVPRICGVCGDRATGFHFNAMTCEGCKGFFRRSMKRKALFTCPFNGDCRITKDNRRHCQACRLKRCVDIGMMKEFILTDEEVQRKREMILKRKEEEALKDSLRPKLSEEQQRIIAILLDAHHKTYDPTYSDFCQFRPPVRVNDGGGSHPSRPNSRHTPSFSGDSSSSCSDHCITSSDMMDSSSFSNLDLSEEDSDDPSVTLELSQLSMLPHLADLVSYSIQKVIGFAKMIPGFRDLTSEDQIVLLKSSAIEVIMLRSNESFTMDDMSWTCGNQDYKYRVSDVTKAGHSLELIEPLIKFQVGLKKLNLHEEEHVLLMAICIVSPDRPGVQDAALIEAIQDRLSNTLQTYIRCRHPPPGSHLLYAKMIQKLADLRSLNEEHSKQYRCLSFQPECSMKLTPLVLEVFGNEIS

Assay [12] concerns the target Peroxisome proliferator-activated receptor gamma (Homo sapiens) (UniProt P37231). The assay can be described thus: qHTS assay to identify small molecule agonists of the peroxisome proliferator-activated receptor gamma (PPARg) signaling pathway (AID 743094; active = well fitted activation curve with a large enough effect in the signal ratio in the repeat runs, not every such curve was filed as active; the % refers to the signal ratio; also: potency is read from the fitted curve at half-maximal effect). In outline:
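Following 5 h plating at 37C, PPARg-bla HEK293H cells receive compound or DMSO for 17 h; fluorescence intensity is recorded after LiveBLAzer B/G loading for 1 h at room temperature.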

The target is the same in assay [13]. The assay can be described thus: qHTS assay to identify small molecule antagonists of the peroxisome proliferator-activated receptor gamma (PPARg) signaling pathway (AID 743191; calls by dose curve; also: series mostly up to about 63 µM; nearly all actives have a fitted effect of over 30% in size). The method in brief:
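GeneBLAzer PPARg UAS-bla HEK293H cells carrying a UAS-driven beta-lactamase reporter were plated at 3000 cells/well, preincubated 5 h at 37C, then given compound for 17 h at 37C; LiveBLAzer B/G FRET substrate was read after 1 h at room temperature.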

Assay [14] in a line: qHTS assay to identify small molecule antagonists of the peroxisome proliferator-activated receptor gamma (PPARg) signaling pathway - cell viability counter screen (AID 743194). Also: nearly all actives have a fitted effect of over 55% in size. In outline: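 PPARg-UAS-bla HEK293H cells were plated, rested 5 h at 37 C, then treated with compounds plus rosiglitazone (50 nM final) for 17 h at 37 C; viability was then read by CellTiter-Glo luminescence after 30 min at room temperature.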

A short description of assay [15]: qHTS assay for small molecule agonists of the antioxidant response element (ARE) signaling pathway (AID 743202; active = well fitted activation curve with a large enough effect in the signal ratio in the repeat runs, not every such curve was filed as active; the % refers to the signal ratio; also: potency is read from the fitted curve at half-maximal effect). The method in brief:
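Compounds delivered in DMSO to ARE-bla HepG2 cells (2,000 cells/well, pre-incubated 5 h) and left 16 h at 37 C. LiveBLAzer B/G FRET substrate then added for 2 h at RT before fluorescence reading.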

Assay [16] in a line: qHTS assay for small molecule agonists of the antioxidant response element (ARE) signaling pathway - cell viability counter screen (AID 743203; calls by dose curve; also: nearly all actives have a fitted effect of over 55% in size). The method in brief: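 Compounds in DMSO were pinned onto ARE-bla HepG2 cells plated 5 hrs earlier at 2,000 cells/well. Sixteen hours later at 37C/5% CO2, CellTiter-Glo was added and luminescence measured after 30 min at room temperature.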

Assay [17] is described as follows: qHTS assay to identify small molecule agonists of the peroxisome proliferator-activated receptor delta (PPARd) signaling pathway - cell viability counter screen (AID 743211). Also: nearly all actives have a fitted effect of over 55% in size. In outline: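 Multiplexed format: after the 2 h room-temperature LiveBLAzer B/G FRET step, CellTiter-Glo was added to the same wells. Luminescence after 30 min gave cell viability; compound exposure was 17 h at 37C.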

A short description of assay [18]: qHTS assay to identify small molecule antagonists of the peroxisome proliferator-activated receptor delta (PPARd) signaling pathway - cell viability counter screen (AID 743213). Also: nearly all actives have a fitted effect of over 50% in size. The method in brief:
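PPARd-bla HEK293H cells (3000/well) got compound plus 300 nM L165041 agonist for 17 h at 37 C. Viability in the same wells came from CellTiter-Glo luminescence after 30 min at room temperature.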

For assay [19], the target named is Vitamin D3 receptor (Homo sapiens) (UniProt P11473). The assay can be described thus: qHTS assay to identify small molecule agonists of the vitamin D receptor (VDR) signaling pathway (AID 743222; calls by dose curve). The method in brief:
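VDR-bla cells were seeded, left 4 h, treated with compounds in DMSO for 16 h, incubated 2 h at RT with B/G FRET substrate, and read for fluorescence.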

Assay [20] deals with Bile acid receptor (Homo sapiens) (UniProt Q96RI1). Nature of the assay: qHTS assay to identify small molecule antagonists of the farnesoid-X-receptor (FXR) signaling pathway (AID 743217; active = well fitted inhibition curve with a large enough effect in the signal ratio in the repeat runs, not every such curve was filed as active; the % refers to the signal ratio). In outline: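 In this cell-based antagonist screen, inhibition of CDCA-driven (50 uM final) UAS-beta-lactamase expression in HEK 293T cells was measured by FRET fluorescence following 16 h compound exposure at 37 °C.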
Sequence of Bile acid receptor (Homo sapiens) (Q96RI1 whole entry, looked up): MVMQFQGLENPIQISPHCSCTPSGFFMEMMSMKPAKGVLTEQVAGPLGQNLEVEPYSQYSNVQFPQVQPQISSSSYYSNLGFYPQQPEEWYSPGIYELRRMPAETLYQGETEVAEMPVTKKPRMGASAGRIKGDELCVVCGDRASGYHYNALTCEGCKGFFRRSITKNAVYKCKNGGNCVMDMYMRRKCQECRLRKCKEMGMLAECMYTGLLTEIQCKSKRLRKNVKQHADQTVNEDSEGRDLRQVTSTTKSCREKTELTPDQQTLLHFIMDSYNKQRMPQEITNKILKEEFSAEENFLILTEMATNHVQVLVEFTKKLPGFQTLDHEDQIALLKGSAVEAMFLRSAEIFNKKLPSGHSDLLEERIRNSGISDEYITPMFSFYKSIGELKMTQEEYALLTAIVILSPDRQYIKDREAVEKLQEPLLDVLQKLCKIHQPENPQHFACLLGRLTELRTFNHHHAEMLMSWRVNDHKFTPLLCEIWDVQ

SMILES strings stand for the structures. Records with an inconclusive call do not appear. The source made the active and inactive calls. Unless noted, calls follow the shape of the dose curve; as a rule, active = well fitted curve in the direction sought with a large enough effect in the repeat runs; inconclusive = weak or mixed curves; inactive = no such curve, though single readings can be large; an effect the other way counts as inactive or inconclusive.

Sequence of Peroxisome proliferator-activated receptor gamma (Homo sapiens) (P37231 whole entry, looked up): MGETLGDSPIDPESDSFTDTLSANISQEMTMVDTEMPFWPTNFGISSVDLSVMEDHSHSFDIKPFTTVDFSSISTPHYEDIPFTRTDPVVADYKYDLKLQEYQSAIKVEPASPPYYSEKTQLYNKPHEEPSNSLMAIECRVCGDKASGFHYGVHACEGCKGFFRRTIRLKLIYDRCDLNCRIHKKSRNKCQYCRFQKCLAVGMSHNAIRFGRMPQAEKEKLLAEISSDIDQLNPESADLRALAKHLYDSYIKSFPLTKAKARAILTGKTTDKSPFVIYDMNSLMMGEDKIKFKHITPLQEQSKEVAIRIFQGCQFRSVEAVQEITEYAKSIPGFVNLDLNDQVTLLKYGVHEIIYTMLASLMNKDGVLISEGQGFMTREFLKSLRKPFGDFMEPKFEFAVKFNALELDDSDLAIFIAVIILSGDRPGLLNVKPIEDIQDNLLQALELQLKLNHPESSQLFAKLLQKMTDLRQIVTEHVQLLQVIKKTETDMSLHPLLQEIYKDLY
Sequence of Aryl hydrocarbon receptor (Homo sapiens) (P35869 whole entry, looked up): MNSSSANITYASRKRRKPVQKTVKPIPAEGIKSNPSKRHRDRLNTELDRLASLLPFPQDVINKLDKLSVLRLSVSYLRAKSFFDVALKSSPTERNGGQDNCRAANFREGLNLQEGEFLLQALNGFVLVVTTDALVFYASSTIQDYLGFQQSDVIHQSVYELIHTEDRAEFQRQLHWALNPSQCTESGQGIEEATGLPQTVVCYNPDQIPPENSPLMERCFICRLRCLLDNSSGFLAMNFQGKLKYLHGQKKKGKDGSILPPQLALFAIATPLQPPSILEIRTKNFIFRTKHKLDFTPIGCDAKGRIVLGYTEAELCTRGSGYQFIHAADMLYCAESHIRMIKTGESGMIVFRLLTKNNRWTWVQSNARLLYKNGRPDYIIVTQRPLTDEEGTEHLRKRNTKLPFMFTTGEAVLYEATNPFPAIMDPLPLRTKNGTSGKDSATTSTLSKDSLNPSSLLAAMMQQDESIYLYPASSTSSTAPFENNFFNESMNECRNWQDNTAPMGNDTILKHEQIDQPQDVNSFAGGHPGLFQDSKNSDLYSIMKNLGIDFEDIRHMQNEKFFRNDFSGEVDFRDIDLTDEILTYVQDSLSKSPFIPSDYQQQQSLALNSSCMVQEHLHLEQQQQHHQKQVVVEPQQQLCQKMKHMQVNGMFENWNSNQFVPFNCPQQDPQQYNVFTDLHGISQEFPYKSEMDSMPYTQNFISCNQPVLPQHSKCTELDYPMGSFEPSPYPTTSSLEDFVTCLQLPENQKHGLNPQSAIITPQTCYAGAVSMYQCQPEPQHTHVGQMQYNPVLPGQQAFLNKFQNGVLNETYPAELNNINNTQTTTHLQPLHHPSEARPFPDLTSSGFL

Turning to `Cc1oc2c(NC(=O)c3c(Cl)cccc3Cl)cccc2c1C(C)(C)O`, the Potency result in assay [1], in assay [3], in [4], in assay [5], in assay [6] and in assay [7] was “inactive” each time. The Potency entry in assay [9] and in assay [10] was “inactive” in each case. The Potency in assay [2] was 8.63 µM (active); in assay [8], 21.9 µM (active). Besides, the result in assay [11] was inactive.
Take `COc1cc2nc(N(C)CCCNC(=O)C3CCCO3)nc(N)c2cc1OC` (stereo not drawn): the Potency entry in assay [1], in assay [3], in assay [12], in [13], in assay [14] and in [16] was “inactive” each time. For the same compound, the Potency entry in assay [4], in assay [5], in [17], in assay [6], in [18] and in assay [7] was “inactive” in each case. The Potency entry in [8] and in [10] was “inactive” throughout. In addition, the Potency in assay [15] is 23.7 µM (active).
As to `CCC(=O)O[C@]1(C(=O)CCl)[C@@H](C)C[C@H]2[C@@H]3CCC4=CC(=O)C=C[C@]4(C)[C@@]3(F)[C@@H](O)C[C@@]21C`, the Potency result in assay [1], in assay [3], in [12], in assay [13], in [14] and in assay [16] was “inactive” throughout. The Potency result in assay [4], in assay [5], in assay [8] and in [19] was “inactive” throughout.
Regarding `CCCCC(=O)OCC(=O)[C@H]1[C@H](C)C[C@H]2[C@@H]3C[C@H](F)C4=CC(=O)C=C[C@]4(C)[C@@]3(F)[C@@H](O)C[C@@]21C`, the Potency result in [1], in [2], in assay [12], in [14], in [15] and in assay [16] was “inactive” throughout. The Potency result in assay [4], in assay [18], in [8], in assay [10] and in assay [19] was “inactive” throughout. For the same compound, the compound was classed as inactive in assay [11].
Take `CCCNCC(O)COc1ccccc1C(=O)CCc1ccccc1` (stereo not drawn): the Potency result in assay [1], in assay [2], in [14], in assay [16], in [4] and in [5] was “inactive” each time. Also, the Potency entry in [19] is “inactive”. Moreover, in assay [11], the result was inactive.
For `O=C(OCCCCCCOC(=O)c1ccccc1)c1ccccc1`, the Potency result in assay [1], in assay [2], in assay [3], in assay [14], in assay [16] and in [6] was “inactive” each time. For the same compound, the Potency entry in assay [9] and in [10] was “inactive” throughout. The Potency in [5] is 57.1 µM (active). In assay [11], the compound was called inactive.
Regarding `Cc1oc(-c2ccccc2)nc1CCOc1cccc2c1ccn2CCC(=O)O`, the Potency in assay [1] was 27.3 µM (active); in assay [12], 0.0174 µM (active); in assay [6] it was 8.71 µM (active). Moreover, the Potency result in assay [2], in [16], in assay [4], in assay [18], in assay [7] and in assay [10] was “inactive” in each case. Further, the Potency result in [19] was “inactive”.
As for `C[N+]1(C)CCC(OC(=O)C(O)(c2ccccc2)C2CCCC2)C1` (stereo not drawn), the Potency entry in [1], in assay [3], in [12], in [14], in assay [16] and in assay [4] was “inactive” each time. The Potency result in assay [5], in assay [17], in assay [6], in assay [18], in assay [10] and in assay [19] was “inactive” each time. The outcome in assay [11] was inactive.
`CCNc1cc(O)ccc1C`: the Potency entry in assay [1], in [3], in assay [16], in [4], in assay [5] and in assay [17] was “inactive” each time. Further, the Potency result in assay [6], in assay [18], in assay [7], in assay [20], in [8] and in assay [9] was “inactive” in each case. Moreover, the Potency result in [19] was “inactive”. For the same compound, in [2], the Potency is 30.3 µM (active).
As for `CCN(CC)CCOC(=O)C(c1ccccc1)C1CCCCC1` (stereo not drawn), the Potency entry in assay [1], in assay [3], in [12], in assay [13], in assay [15] and in assay [16] was “inactive” throughout. Further, the Potency result in assay [4], in [7] and in assay [19] was “inactive” each time. Further, the result in [11] was inactive.
